Key:
Assay in all cases: DAPPL (digital affinity profiling via proximity ligation, sequencing); 10 mM Tris-HCl pH 7.5, 50 mM NaCl, 1 mM DTT, 4% glycerol, room temperature, 30 min; GST-TFs on glutathione beads, 16-mer random dsDNA library, 0.1% formaldehyde crosslink after washing; high values mean tight binding
Details in all cases: protein: recombinant; tags: N-terminal GST; dsDNA, one strand shown
FLI1 = target: T1, FLI1 (Homo sapiens, UniProt Q01543 1-452)
T1 sequence: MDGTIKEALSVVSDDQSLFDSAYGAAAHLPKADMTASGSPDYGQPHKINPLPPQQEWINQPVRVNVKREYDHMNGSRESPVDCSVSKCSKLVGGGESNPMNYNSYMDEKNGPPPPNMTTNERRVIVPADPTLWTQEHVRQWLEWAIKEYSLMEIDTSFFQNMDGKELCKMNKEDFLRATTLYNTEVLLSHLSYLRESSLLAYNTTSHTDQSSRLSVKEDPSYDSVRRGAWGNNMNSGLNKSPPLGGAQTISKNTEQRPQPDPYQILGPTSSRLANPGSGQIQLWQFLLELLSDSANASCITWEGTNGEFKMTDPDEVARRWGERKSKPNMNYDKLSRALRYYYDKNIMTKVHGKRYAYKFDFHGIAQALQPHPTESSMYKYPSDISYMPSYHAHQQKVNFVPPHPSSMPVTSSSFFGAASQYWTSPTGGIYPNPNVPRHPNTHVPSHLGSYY
In short: (§1)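 After expression in yeast as GST fusions, human transcription factors were bound to glutathione beads, DNA-barcoded and mixed with a tag-only sample. The pools were incubated with 200 nmole of a 16-mer random double-stranded DNA library in Tris/NaCl/DTT/glycerol buffer (30 min, room temperature), washed and crosslinked with 0.1% formaldehyde. Proximity ligation with BsaI/T4 ligase ran for 1 h at 37 °C, before PCR amplification and sequencing on an Illumina NextSeq500. Binding signal is a hexamer's read frequency for a factor divided by its frequency for the tag-only sample.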

ELK1 = target: T2, ELK1 (Homo sapiens, UniProt P19419 1-428)
T2 sequence: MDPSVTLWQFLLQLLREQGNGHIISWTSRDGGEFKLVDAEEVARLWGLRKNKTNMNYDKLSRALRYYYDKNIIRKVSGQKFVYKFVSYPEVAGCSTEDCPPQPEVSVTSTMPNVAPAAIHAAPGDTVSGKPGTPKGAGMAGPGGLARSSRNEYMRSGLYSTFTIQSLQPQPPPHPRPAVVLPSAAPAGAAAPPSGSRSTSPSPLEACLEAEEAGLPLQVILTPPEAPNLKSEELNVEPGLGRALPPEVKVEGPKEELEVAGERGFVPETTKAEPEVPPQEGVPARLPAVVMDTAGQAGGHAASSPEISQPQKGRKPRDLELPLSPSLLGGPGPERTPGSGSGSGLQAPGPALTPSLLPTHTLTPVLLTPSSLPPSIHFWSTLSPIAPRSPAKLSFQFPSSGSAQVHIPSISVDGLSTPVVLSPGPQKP
In short: as §1

GABPA = target: T3, GABPA (Homo sapiens, UniProt Q06546 1-454)
T3 sequence: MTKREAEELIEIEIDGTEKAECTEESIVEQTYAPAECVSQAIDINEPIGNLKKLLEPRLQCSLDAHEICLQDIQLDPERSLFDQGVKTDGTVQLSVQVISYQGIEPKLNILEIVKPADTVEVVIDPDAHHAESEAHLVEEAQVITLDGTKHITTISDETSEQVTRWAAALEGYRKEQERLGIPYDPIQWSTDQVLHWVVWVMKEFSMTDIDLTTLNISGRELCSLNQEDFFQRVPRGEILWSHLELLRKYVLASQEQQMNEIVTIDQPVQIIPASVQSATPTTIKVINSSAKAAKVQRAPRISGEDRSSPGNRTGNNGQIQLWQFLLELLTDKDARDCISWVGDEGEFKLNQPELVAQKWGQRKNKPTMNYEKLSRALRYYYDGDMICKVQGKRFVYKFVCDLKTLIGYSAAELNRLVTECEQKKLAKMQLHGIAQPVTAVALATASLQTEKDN
In short: as §1

ERG = target: T4, ERG (Homo sapiens, UniProt P11308 1-479)
T4 sequence: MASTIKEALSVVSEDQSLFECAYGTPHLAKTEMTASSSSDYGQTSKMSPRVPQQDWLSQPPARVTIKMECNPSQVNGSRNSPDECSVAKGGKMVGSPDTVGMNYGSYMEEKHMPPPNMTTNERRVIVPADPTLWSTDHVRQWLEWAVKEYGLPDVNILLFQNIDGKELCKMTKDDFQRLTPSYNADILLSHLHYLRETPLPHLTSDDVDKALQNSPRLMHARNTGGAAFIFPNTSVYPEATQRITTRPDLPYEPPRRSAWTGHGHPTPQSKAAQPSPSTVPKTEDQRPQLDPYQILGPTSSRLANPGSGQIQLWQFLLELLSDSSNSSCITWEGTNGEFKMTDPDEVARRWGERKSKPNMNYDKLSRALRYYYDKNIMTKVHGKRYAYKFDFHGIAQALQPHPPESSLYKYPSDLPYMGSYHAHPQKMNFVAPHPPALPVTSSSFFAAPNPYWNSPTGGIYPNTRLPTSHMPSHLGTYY
In short: as §1

ELF1 = ELF1 (Homo sapiens, UniProt P32519 1-619)
In short: as §1

EHF = target: T5, EHF (Homo sapiens, UniProt Q9NZC4 1-300)
T5 sequence: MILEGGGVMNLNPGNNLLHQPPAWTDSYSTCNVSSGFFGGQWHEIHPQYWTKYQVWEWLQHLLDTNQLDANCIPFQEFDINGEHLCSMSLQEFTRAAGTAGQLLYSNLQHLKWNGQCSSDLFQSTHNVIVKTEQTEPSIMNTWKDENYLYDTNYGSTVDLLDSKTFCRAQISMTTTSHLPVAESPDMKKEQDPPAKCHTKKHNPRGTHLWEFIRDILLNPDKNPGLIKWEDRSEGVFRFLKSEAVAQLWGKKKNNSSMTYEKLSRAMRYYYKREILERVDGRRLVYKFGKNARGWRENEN
In short: as §1

SPI1 = SPI1 (Homo sapiens, UniProt P17947 1-270)
In short: as §1

SPIB = SPIB (Homo sapiens, UniProt Q01892 1-262)
In short: as §1

ELK3 = target: T6, ELK3 (Homo sapiens, UniProt P41970 1-407)
T6 sequence: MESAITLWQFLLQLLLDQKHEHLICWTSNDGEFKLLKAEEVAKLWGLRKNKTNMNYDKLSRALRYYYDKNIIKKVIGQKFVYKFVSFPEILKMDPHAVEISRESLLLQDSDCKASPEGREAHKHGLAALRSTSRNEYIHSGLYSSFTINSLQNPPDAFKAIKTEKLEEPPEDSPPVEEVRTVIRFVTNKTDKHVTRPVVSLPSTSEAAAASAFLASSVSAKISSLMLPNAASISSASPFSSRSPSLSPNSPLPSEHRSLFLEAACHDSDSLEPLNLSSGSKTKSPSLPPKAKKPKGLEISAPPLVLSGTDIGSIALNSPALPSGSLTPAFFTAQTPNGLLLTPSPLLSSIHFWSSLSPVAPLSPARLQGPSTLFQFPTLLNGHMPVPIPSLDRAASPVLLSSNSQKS
In short: as §1

FEV = target: T7, FEV (Homo sapiens, UniProt Q99581 1-238)
T7 sequence: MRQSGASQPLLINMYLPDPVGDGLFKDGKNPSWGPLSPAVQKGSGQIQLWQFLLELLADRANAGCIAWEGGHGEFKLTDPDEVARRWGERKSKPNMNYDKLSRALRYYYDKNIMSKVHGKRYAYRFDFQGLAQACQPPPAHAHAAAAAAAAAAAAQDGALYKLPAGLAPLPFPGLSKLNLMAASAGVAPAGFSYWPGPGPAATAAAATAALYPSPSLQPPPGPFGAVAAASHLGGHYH
In short: as §1

ETV5 = ETV5 (Homo sapiens, UniProt P41161 1-510)
In short: as §1

SPIC = target: T8, SPIC (Homo sapiens, UniProt Q8N5J4 1-248)
T8 sequence: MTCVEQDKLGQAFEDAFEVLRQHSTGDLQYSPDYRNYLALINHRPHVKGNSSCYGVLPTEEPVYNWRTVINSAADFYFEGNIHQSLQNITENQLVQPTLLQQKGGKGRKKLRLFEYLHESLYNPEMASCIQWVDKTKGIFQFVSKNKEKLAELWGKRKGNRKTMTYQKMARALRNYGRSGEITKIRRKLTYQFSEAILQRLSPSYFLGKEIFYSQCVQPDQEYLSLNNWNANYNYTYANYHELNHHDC
In short: as §1

ELF4 = ELF4 (Homo sapiens, UniProt Q99607 1-663)
In short: as §1

ELK4 = target: T9, ELK4 (Homo sapiens, UniProt P28324-2 1-405)
T9 sequence: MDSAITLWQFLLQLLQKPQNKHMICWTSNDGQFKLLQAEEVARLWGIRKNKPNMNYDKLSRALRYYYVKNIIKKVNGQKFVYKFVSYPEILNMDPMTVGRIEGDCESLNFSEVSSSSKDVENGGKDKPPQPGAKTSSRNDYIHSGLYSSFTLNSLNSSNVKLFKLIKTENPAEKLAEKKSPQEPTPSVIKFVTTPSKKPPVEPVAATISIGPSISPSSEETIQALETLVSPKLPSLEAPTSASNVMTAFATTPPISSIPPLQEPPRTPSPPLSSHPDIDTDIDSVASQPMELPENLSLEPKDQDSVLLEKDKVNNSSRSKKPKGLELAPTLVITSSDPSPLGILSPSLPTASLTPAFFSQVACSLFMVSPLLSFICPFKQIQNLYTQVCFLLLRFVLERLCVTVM
In short: as §1

ETV2 = target: T10, ETV2 (Homo sapiens, UniProt O00321 1-342)
T10 sequence: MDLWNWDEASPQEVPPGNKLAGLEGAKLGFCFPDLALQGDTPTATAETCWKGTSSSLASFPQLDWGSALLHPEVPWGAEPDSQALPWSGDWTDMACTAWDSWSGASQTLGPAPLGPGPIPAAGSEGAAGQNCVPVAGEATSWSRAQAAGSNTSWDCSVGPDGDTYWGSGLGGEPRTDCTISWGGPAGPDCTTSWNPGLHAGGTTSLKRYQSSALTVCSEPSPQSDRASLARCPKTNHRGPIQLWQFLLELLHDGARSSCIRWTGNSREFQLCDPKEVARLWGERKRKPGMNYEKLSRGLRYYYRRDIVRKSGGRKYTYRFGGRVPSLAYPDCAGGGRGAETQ
In short: as §1

ELF3 = target: T11, ELF3 (Homo sapiens, UniProt P78545 1-371)
T11 sequence: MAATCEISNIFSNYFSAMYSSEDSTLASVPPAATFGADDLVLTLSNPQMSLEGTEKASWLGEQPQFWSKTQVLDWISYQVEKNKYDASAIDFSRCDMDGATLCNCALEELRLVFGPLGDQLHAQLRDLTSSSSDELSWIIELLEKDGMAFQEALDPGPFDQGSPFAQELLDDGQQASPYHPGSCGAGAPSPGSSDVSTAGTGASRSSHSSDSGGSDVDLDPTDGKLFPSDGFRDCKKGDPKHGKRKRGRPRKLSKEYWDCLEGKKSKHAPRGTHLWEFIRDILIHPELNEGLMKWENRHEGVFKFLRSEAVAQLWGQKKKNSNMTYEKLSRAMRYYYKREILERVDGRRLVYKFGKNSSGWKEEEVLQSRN
In short: as §1

ETV1 = ETV1 (Homo sapiens, UniProt P50549 1-477)
In short: as §1

Sequence of ELF4 (Q99607 whole entry): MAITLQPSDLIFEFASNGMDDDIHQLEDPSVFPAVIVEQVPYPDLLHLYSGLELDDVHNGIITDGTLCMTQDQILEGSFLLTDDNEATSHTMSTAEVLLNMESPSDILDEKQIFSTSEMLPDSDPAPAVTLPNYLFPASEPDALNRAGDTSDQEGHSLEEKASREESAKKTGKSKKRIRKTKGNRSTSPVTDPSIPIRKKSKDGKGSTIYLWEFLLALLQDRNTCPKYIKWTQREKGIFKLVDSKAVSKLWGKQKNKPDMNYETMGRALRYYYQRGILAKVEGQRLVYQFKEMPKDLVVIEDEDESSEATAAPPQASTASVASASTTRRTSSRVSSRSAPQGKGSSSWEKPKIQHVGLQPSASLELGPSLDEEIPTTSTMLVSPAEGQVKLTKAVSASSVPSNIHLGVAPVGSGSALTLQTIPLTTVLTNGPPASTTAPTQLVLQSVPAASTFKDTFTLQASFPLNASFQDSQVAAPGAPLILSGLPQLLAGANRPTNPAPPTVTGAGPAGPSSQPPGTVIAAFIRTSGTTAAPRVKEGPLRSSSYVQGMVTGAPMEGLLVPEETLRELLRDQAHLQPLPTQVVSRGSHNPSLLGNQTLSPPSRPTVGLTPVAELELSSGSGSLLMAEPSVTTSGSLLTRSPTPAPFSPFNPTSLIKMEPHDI
Sequence of ELF1 (P32519 whole entry): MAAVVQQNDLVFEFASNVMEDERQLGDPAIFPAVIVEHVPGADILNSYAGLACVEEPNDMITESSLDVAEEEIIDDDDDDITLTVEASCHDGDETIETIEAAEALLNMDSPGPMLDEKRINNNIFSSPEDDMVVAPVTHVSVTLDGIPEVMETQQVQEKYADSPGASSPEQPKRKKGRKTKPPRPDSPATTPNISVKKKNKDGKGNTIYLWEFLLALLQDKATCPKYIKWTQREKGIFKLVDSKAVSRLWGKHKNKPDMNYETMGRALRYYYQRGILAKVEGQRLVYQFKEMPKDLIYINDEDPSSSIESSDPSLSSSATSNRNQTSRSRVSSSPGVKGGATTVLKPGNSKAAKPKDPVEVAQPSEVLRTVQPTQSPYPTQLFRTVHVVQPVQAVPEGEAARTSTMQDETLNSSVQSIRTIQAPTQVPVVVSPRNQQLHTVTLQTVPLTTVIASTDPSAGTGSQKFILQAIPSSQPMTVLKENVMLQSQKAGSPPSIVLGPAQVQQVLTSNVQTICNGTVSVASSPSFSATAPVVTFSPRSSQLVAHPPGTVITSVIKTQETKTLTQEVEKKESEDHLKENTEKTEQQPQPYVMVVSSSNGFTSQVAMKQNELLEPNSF
Sequence of SPIB (Q01892 whole entry): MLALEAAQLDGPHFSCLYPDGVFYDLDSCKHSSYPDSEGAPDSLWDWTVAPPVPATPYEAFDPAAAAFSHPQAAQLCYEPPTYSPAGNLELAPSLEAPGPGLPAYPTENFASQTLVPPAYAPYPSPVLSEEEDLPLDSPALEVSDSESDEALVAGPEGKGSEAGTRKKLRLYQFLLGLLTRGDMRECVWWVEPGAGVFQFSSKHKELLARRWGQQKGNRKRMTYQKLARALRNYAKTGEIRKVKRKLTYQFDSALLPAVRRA
Sequence of ETV1 (P50549 whole entry): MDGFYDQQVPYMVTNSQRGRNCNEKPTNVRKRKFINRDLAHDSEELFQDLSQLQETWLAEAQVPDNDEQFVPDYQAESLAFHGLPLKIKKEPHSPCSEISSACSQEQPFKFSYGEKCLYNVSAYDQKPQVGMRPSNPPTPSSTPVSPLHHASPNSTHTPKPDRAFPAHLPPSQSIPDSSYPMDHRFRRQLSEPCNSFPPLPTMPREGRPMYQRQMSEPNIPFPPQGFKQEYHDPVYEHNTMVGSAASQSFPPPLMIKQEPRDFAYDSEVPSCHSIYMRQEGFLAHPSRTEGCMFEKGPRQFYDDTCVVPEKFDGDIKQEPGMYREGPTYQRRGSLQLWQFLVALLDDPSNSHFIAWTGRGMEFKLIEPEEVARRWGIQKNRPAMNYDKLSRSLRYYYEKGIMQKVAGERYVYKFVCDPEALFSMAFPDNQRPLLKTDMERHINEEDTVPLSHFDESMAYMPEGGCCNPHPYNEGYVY
Sequence of ETV5 (P41161 whole entry): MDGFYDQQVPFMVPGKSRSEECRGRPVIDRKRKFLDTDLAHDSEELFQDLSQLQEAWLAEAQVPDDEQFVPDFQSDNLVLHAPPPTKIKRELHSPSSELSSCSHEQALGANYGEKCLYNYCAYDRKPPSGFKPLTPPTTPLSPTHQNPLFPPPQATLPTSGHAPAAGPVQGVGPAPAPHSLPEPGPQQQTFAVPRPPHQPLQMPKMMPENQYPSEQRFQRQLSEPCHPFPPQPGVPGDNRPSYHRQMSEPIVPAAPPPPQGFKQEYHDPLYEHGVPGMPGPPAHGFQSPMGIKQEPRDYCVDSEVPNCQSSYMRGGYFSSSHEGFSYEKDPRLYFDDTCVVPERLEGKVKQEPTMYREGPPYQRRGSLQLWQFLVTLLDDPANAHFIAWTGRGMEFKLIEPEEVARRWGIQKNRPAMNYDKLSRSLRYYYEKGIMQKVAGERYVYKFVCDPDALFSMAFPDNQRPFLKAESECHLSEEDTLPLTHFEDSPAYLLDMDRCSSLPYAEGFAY

| Sequence | binding signal (FLI1) | binding signal (ELK1) | binding signal (GABPA) | binding signal (ERG) | binding signal (ELF1) | binding signal (EHF) | binding signal (SPI1) | binding signal (SPIB) | binding signal (ELK3) | binding signal (FEV) | binding signal (ETV5) | binding signal (SPIC) | binding signal (ELF4) | binding signal (ELK4) | binding signal (ETV2) | binding signal (ELF3) | binding signal (ETV1) |
| --- | --- | --- | --- | --- | --- | --- | --- | --- | --- | --- | --- | --- | --- | --- | --- | --- | --- |
| CGCTAC | 1.24 fold enrichment (6-mer frequency, TF over GST control) | 1.23 fold enrichment (6-mer frequency, TF over GST control) | 1.25 fold enrichment (6-mer frequency, TF over GST control) | 1.24 fold enrichment (6-mer frequency, TF over GST control) | 1.2 fold enrichment (6-mer frequency, TF over GST control) | 1.13 fold enrichment (6-mer frequency, TF over GST control) | 1.16 fold enrichment (6-mer frequency, TF over GST control) | 1.13 fold enrichment (6-mer frequency, TF over GST control) | 1.28 fold enrichment (6-mer frequency, TF over GST control) | 1.18 fold enrichment (6-mer frequency, TF over GST control) | 1.15 fold enrichment (6-mer frequency, TF over GST control) | 1.18 fold enrichment (6-mer frequency, TF over GST control) | 1.24 fold enrichment (6-mer frequency, TF over GST control) | 1.2 fold enrichment (6-mer frequency, TF over GST control) | 1.25 fold enrichment (6-mer frequency, TF over GST control) | 1.24 fold enrichment (6-mer frequency, TF over GST control) | 1.27 fold enrichment (6-mer frequency, TF over GST control) |
| CTGTTG | 1.08 fold enrichment (6-mer frequency, TF over GST control) | 1.02 fold enrichment (6-mer frequency, TF over GST control) | 1.11 fold enrichment (6-mer frequency, TF over GST control) | 1.09 fold enrichment (6-mer frequency, TF over GST control) | 1.1 fold enrichment (6-mer frequency, TF over GST control) | 1.13 fold enrichment (6-mer frequency, TF over GST control) | 1.16 fold enrichment (6-mer frequency, TF over GST control) | 1.15 fold enrichment (6-mer frequency, TF over GST control) |  | 1.06 fold enrichment (6-mer frequency, TF over GST control) | 1.03 fold enrichment (6-mer frequency, TF over GST control) | 1.12 fold enrichment (6-mer frequency, TF over GST control) | 1.17 fold enrichment (6-mer frequency, TF over GST control) | 1.1 fold enrichment (6-mer frequency, TF over GST control) | 1.13 fold enrichment (6-mer frequency, TF over GST control) | 1.03 fold enrichment (6-mer frequency, TF over GST control) | 1.09 fold enrichment (6-mer frequency, TF over GST control) |
| CACTGT | 1.12 fold enrichment (6-mer frequency, TF over GST control) | 1.09 fold enrichment (6-mer frequency, TF over GST control) | 1.17 fold enrichment (6-mer frequency, TF over GST control) | 1.14 fold enrichment (6-mer frequency, TF over GST control) | 1.16 fold enrichment (6-mer frequency, TF over GST control) | 1.19 fold enrichment (6-mer frequency, TF over GST control) | 1.11 fold enrichment (6-mer frequency, TF over GST control) | 1.22 fold enrichment (6-mer frequency, TF over GST control) | 1.03 fold enrichment (6-mer frequency, TF over GST control) | 1.09 fold enrichment (6-mer frequency, TF over GST control) | 1.1 fold enrichment (6-mer frequency, TF over GST control) | 1.19 fold enrichment (6-mer frequency, TF over GST control) | 1.15 fold enrichment (6-mer frequency, TF over GST control) | 1.17 fold enrichment (6-mer frequency, TF over GST control) | 1.25 fold enrichment (6-mer frequency, TF over GST control) | 1.04 fold enrichment (6-mer frequency, TF over GST control) | 1.11 fold enrichment (6-mer frequency, TF over GST control) |
